Experimental data reported in PubChem BioAssay AID1159580 (chemical genetic matrix, 2015).
“And” between values parts separate entries of the source, which are not always exact repeats. Identical values can stand only once. Out of some 5,500 compounds screened, about 2,000 (36%) were called active. Roughly 18% stayed inconclusive and do not appear here. Cut-off read from the data, not from the text of the source: active = normalized growth mostly below about 0.91 (no sharp cut-off); inconclusive = no clear call, values can overlap the other calls; inactive = mostly above about 0.92. Some of the results follow.

Assay: chemical genetic growth profiling, strain panel (AID 1159580);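 note: tested at 20 µM; growth read once vehicle control cultures reached saturation at 30 °C; 1 = growth at the plate median or of vehicle wells; lower values mean less growth of the strain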
Conditions: S. cerevisiae deletion strains, growth OD

Measured: normalized growth

CCCc1nc2c(C)cc(-c3nc4ccccc4n3C)cc2n1Cc1ccc(-c2ccccc2C(=O)O)cc1
inactive: locus YAL013W, strain DEP1, stronger effect = lower value 1.01 | locus YAL021C, strain ccr4, stronger effect = lower value 1.02 | locus YAL026C, strain drs2, stronger effect = lower value 1 | locus YAL030W, strain snc1, stronger effect = lower value 1.01 | locus YBL061C, strain skt5, stronger effect = lower value 1.01 | locus YBR009C, strain hhf1, stronger effect = lower value 1.01 | locus YBR021W, strain FUR4, stronger effect = lower value 0.992 | locus YBR023C, strain chs3, stronger effect = lower value 1.01 | locus YBR171W, strain sec66, stronger effect = lower value 1.02 | locus YBR229C, strain ROT2, stronger effect = lower value 1 | locus YBR231C, strain swc5, stronger effect = lower value 1.02 | locus YBR279W, strain paf1, stronger effect = lower value 1.01 | locus YCL011C, strain gbp2, stronger effect = lower value 1.01 | locus YCL016C, strain dcc1, stronger effect = lower value 1 | locus YCL029C, strain bik1, stronger effect = lower value 1.01 | locus YCL069W, strain vba3, stronger effect = lower value 1.02 | locus YCR088W, strain abp1, stronger effect = lower value 1.02 | locus YDL005C, strain med2, stronger effect = lower value 1.02 | locus YDL035C, strain GPR1, stronger effect = lower value 0.98 | locus YDL040C, strain nat1, stronger effect = lower value 1.01 | locus YDL074C, strain BRE1, stronger effect = lower value 0.997 | locus YDL101C, strain DUN1, stronger effect = lower value 0.999 | locus YDL134C, strain PPH21, stronger effect = lower value 1 | locus YDL185W, strain tfp1, stronger effect = lower value 1.01 | locus YDL192W, strain arf1, stronger effect = lower value 1.02 | locus YDR001C, strain nth1, stronger effect = lower value 1.02 | locus YDR069C, strain doa4, stronger effect = lower value 1.03 | locus YDR101C, strain arx1, stronger effect = lower value 0.989 | locus YDR137W, strain rgp1, stronger effect = lower value 0.975 | locus YDR150W, strain NUM1, stronger effect = lower value 1.01 | locus YDR159W, strain sac3, stronger effect = lower value 0.978 | locus YDR162C, strain NBP2, stronger effect = lower value 1.01 | locus YDR195W, strain ref2 1.06 | locus YDR297W, strain sur2, stronger effect = lower value 1.01 | locus YDR318W, strain mcm21, stronger effect = lower value 1 | locus YDR334W, strain swr1, stronger effect = lower value 1.02 | locus YDR335W, strain msn5, stronger effect = lower value 1.03 | locus YDR388W, stronger effect = lower value 1.02 | locus YDR392W, strain spt3, stronger effect = lower value 0.829 | locus YDR502C, strain sam2, stronger effect = lower value 1 | locus YEL003W, strain gim4, stronger effect = lower value 1.02 | locus YEL037C, strain rad23, stronger effect = lower value 1.02 | locus YEL061C, strain CIN8 (second series), stronger effect = lower value 1.02 | locus YEL061C, strain CIN8, stronger effect = lower value 1.01 | locus YER015W, strain faa2, stronger effect = lower value 1.01 | locus YER016W, strain bim1, stronger effect = lower value 1.01 | locus YER110C, stronger effect = lower value 1.02 | locus YER111C, strain swi4, stronger effect = lower value 1.01 | locus YER155C, strain BEM2 (second series), stronger effect = lower value 0.926 | locus YER155C, strain BEM2, stronger effect = lower value 1 | locus YER167W, strain BCK2, stronger effect = lower value 0.998 | locus YFR010W, strain ubp6, stronger effect = lower value 1.03 | locus YGL078C, strain dbp3, stronger effect = lower value 1.01 | locus YGL086W, strain mad1, stronger effect = lower value 0.988 | locus YGL167C, strain pmr1, stronger effect = lower value 1.02 | locus YGL173C, strain kem1, stronger effect = lower value 1.01 | locus YGL227W, strain vid30, stronger effect = lower value 1.01 | locus YGL240W, strain doc1, stronger effect = lower value 1.01 | locus YGL248W, strain PDE1, stronger effect = lower value 0.994 | locus YGL253W, strain hxk2, stronger effect = lower value 1.03 | locus YGR078C, strain PAC10, stronger effect = lower value 0.997 | locus YGR135W, strain pre9, stronger effect = lower value 1.04 | locus YGR229C, strain SMI1, stronger effect = lower value 1.01 | locus YGR252W, strain gcn5, stronger effect = lower value 0.994 | locus YHR013C, strain ard1, stronger effect = lower value 1.04 | locus YHR027C, strain rpn1, stronger effect = lower value 1.01 | locus YHR030C, strain SLT2, stronger effect = lower value 1 and 0.973 | locus YHR079C, strain IRE1 (second series), stronger effect = lower value 0.997 | locus YHR079C, strain IRE1, stronger effect = lower value 0.967 | locus YHR094C, strain hxt1, stronger effect = lower value 1.01 | locus YHR129C, strain ARP1, stronger effect = lower value 0.996 | locus YHR142W, strain chs7, stronger effect = lower value 1.03 | locus YHR200W, strain rpn10, stronger effect = lower value 1 | locus YIL066C, strain RNR3, stronger effect = lower value 0.997 | locus YIL073C, strain SPO22, stronger effect = lower value 1.08 | locus YIL125W, strain kgd1, stronger effect = lower value 1 | locus YIR030C, strain dcg1, stronger effect = lower value 1.01 | locus YJL092W, strain hpr5, stronger effect = lower value 1.01 | locus YJL095W, strain BCK1 (second series), stronger effect = lower value 1 | locus YJL095W, strain BCK1, stronger effect = lower value 0.989 and 0.986 | locus YJL115W, strain asf1, stronger effect = lower value 1.01 | locus YJL129C, strain trk1, stronger effect = lower value 0.956 | locus YJL134W, strain LCB3, stronger effect = lower value 1 | locus YJL154C, strain vps35, stronger effect = lower value 1.01 | locus YJL164C, strain tpk1, stronger effect = lower value 1 | locus YJL166W, strain qcr8, stronger effect = lower value 1.01 | locus YJL168C, strain set2, stronger effect = lower value 1 | locus YJL187C, strain SWE1 (second series), stronger effect = lower value 0.995 | locus YJL187C, strain SWE1, stronger effect = lower value 1.01
